Molecules are shown by their SMILES. For some of these results: Potency and affinity values are given separately.

Holding throughout (parameters): scale not given: direction of the effect not stated beside the values
The target of test [1] is Protein translocase subunit SecA (Escherichia coli (strain K12)) (UniProt P10408). Briefly: Assay to Identify E. coli SecA ATPase Inhibitors. The test is classed as functional. To be noted: 30 µM.
Test [2] has as its target T1, Ubiquitin-activating enzyme e1, putative (Leishmania donovani (strain BPK282A1)) (UniProt E9BSI1).
T1 sequence (whole entry): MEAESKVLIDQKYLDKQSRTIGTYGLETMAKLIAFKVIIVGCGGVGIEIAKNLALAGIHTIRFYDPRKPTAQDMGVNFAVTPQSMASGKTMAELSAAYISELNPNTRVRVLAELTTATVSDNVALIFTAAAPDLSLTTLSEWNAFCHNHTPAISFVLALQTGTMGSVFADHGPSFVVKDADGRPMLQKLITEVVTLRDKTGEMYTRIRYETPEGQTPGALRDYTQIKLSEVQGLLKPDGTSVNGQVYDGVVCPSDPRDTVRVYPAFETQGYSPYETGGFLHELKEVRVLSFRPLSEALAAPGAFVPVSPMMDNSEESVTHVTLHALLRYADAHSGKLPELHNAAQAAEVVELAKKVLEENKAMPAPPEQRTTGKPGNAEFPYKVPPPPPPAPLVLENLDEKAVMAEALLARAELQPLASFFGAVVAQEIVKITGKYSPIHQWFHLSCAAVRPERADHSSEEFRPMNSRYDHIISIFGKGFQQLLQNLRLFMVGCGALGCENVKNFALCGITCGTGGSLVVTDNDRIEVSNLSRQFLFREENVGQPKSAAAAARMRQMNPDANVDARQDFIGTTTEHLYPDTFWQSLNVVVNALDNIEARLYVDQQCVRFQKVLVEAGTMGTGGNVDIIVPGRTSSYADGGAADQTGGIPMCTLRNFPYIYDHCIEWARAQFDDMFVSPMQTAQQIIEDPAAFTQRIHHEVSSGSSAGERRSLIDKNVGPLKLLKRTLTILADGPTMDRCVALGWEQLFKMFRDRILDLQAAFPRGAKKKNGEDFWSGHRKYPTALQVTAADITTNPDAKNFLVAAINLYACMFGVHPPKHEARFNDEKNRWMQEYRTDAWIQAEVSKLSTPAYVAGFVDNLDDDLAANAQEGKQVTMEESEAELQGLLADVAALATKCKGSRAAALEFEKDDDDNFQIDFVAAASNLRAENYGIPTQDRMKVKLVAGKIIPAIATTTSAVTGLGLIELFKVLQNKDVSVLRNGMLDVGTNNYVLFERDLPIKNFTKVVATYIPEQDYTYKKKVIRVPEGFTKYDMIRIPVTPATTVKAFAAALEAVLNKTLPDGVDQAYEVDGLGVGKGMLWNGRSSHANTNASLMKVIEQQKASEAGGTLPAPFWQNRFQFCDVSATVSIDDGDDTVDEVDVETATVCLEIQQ
Briefly: Leishmania donovani Ubiquitin Activating Enzyme (LdE1). To be noted: 30 µM. The test is classed as functional.

Test [3] concerns the target AMP-activated protein kinase, AMPK (Homo sapiens) (UniProt P54646+O43741+P54619+Q9UGJ0+Q9Y478+Q13131+Q9UGI9). Put plainly: AMP-dependent Kinase enzyme assay. An in vitro enzyme assay that detects ADP turnover that is directly proportional to AMPK activity. This uses naive AMPK that is activated during the assay with MK-8722. Type of test: functional. The conditions noted are these: 30 µM.

Test [4] has as its target Sialic acid-binding Ig-like lectin 9 (Homo sapiens) (UniProt Q9Y336). Put plainly: Hs-Siglec9 ALPHAscreen SOP 20170721. The conditions noted are these: 10 µM. On the technique in general: In Alpha technology, singlet oxygen from a donor bead excites a nearby acceptor bead.
The test system of test [5] is Trypanosoma cruzi. Put plainly: Trypanosoma cruzi phosphomannomutase and mannose-1-phosphate guanylyltransferase assay. The test is classed as functional. The conditions noted are these: 10 µM.
Test [6] addresses T2, Arginase-2, mitochondrial (Homo sapiens) (UniProt P78540).
T2 sequence (whole entry): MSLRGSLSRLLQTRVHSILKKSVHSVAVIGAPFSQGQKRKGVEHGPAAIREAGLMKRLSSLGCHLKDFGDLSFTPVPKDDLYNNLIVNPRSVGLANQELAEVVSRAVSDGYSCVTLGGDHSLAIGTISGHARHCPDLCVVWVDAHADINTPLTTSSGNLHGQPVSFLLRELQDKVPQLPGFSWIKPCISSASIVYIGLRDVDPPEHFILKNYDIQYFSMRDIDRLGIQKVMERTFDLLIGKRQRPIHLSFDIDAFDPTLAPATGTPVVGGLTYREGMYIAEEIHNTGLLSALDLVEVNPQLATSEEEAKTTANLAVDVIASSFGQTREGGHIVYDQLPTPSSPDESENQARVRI
Put plainly: in vitro enzyme assay to detect the production of urea directly proportional to the activity of Arginase II. Further: in the data most compounds retested in dose-response had high values. The test is classed as functional. The conditions noted are these: 33.3 µM.

Test [7] deals with T3, Proteasome subunit beta (Trypanosoma cruzi) (UniProt O96673).
T3 sequence (whole entry): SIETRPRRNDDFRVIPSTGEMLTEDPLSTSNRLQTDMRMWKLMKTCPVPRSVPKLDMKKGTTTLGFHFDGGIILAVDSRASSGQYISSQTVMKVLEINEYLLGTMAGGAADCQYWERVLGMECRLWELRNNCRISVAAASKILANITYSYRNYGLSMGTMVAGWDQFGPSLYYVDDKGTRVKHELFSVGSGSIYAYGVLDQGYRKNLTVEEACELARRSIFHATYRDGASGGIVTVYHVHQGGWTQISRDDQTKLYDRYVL
Briefly: Trypanosoma cruzi proteasome chymotrypsin-like activity (TcProtChymo) assay. Further: in the data most compounds retested in dose-response had high values. Type of test: functional. The conditions noted are these: 9.37 µM.

The species named for test [8] is Homo sapiens. Briefly: To identify inhibition of the IFN signalling (Jak-Stat) pathway via expression of an eGFP reporter gene under the control of an IFN-stimulated response element (ISRE) containing MxA promoter. To be noted: 30 µM. Type of test: functional. On the technique in general: Reporter assays use an easily measured gene product as a stand-in for the process of interest.

Test [9] concerns the target T4, Tyrosyl-tRNA synthetase, putative (Trypanosoma cruzi (strain CL Brener)) (UniProt Q4DSP6).
T4 sequence (whole entry): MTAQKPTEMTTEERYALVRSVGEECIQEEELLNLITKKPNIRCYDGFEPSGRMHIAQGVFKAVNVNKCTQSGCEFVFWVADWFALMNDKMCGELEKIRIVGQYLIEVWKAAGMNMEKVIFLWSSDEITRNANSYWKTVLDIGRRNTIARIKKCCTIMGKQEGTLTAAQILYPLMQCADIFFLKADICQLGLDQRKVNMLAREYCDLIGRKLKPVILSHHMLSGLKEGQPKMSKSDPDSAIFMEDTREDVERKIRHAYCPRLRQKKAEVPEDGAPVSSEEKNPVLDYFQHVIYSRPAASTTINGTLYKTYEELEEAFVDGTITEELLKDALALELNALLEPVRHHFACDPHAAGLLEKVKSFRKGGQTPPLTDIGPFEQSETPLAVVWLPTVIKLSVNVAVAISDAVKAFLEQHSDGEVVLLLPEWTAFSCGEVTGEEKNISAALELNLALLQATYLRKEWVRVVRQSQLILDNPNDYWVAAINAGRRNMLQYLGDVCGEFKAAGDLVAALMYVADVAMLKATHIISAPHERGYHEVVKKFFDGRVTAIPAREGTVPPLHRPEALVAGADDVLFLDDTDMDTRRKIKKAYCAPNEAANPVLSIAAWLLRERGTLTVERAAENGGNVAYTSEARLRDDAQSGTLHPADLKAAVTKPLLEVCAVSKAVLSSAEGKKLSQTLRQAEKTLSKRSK
Briefly: Trypanosoma cruzi tyrosyl tRNA synthetase (TcYRS) _High Tyrosine SOP. Further: in the data most compounds retested in dose-response had high values. To be noted: 30 µM. Type of test: functional.

Test [10] addresses T4, Tyrosyl-tRNA synthetase, putative (Trypanosoma cruzi (strain CL Brener)). Briefly: Trypanosoma cruzi tyrosyl tRNA synthetase (TcYRS) SOP. The test is classed as functional. The conditions noted are these: 30 µM.
Test [11] concerns the target Chromo domain-containing protein 1 (Saccharomyces cerevisiae (strain ATCC 204508 / S288c) (Baker's yeast)) (UniProt P32657). Briefly: ScCHD-1 Enzyme Inhibition Assay. Further: in the data most compounds retested in dose-response had high values. Type of test: functional. The conditions noted are these: 30 µM.

Chain of Sialic acid-binding Ig-like lectin 9 (Homo sapiens) (Q9Y336 whole entry): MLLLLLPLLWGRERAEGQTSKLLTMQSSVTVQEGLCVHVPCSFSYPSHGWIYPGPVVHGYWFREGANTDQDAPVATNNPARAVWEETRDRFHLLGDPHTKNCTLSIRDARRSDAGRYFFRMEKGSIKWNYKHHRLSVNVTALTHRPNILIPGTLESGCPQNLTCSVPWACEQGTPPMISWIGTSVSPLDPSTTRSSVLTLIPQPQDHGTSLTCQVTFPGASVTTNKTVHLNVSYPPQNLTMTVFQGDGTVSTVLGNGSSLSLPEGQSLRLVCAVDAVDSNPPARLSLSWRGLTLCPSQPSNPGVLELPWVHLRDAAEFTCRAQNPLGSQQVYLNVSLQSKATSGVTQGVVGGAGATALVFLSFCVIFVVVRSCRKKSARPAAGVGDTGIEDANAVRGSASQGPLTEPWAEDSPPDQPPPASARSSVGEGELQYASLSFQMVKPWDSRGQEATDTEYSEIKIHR
Chain of Chromo domain-containing protein 1 (Saccharomyces cerevisiae (strain ATCC 204508 / S288c) (Baker's yeast)) (P32657 whole entry, the tested form may be a part): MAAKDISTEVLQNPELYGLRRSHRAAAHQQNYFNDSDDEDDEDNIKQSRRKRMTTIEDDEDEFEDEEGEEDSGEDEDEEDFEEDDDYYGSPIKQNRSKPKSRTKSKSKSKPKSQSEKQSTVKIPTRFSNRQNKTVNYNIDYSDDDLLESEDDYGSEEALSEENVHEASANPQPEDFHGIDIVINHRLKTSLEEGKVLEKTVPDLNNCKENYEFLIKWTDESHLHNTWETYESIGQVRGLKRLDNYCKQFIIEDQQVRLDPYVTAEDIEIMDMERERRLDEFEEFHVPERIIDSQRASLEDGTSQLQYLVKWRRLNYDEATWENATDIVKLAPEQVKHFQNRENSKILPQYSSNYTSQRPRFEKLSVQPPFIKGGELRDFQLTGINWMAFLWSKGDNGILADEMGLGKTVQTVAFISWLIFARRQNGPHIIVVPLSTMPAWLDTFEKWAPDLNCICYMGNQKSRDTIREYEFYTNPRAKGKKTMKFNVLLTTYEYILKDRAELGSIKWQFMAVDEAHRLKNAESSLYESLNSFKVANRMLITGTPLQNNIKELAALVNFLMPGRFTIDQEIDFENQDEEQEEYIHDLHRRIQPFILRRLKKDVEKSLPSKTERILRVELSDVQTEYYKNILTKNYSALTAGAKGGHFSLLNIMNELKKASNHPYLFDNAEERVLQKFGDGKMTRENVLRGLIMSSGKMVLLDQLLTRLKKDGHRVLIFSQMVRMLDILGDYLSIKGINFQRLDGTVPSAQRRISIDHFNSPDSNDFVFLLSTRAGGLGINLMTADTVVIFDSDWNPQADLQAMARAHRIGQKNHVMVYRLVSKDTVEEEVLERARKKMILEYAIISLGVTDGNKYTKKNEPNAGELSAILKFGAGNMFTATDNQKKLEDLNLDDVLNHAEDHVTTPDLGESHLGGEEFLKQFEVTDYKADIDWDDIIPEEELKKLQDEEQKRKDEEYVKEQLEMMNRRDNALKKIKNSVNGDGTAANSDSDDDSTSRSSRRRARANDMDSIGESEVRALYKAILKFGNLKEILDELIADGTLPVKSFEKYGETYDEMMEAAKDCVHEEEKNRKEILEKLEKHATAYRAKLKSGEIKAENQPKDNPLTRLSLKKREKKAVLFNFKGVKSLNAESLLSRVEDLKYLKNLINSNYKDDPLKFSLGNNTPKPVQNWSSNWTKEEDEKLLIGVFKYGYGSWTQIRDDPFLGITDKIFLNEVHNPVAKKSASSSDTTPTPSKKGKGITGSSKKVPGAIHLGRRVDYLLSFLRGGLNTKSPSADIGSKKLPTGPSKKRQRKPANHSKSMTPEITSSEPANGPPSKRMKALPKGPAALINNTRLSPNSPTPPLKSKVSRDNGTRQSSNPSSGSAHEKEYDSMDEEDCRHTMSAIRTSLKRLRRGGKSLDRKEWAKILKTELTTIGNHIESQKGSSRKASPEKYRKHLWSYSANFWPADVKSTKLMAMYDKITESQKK
Chain of Protein translocase subunit SecA (Escherichia coli (strain K12)) (P10408 whole entry): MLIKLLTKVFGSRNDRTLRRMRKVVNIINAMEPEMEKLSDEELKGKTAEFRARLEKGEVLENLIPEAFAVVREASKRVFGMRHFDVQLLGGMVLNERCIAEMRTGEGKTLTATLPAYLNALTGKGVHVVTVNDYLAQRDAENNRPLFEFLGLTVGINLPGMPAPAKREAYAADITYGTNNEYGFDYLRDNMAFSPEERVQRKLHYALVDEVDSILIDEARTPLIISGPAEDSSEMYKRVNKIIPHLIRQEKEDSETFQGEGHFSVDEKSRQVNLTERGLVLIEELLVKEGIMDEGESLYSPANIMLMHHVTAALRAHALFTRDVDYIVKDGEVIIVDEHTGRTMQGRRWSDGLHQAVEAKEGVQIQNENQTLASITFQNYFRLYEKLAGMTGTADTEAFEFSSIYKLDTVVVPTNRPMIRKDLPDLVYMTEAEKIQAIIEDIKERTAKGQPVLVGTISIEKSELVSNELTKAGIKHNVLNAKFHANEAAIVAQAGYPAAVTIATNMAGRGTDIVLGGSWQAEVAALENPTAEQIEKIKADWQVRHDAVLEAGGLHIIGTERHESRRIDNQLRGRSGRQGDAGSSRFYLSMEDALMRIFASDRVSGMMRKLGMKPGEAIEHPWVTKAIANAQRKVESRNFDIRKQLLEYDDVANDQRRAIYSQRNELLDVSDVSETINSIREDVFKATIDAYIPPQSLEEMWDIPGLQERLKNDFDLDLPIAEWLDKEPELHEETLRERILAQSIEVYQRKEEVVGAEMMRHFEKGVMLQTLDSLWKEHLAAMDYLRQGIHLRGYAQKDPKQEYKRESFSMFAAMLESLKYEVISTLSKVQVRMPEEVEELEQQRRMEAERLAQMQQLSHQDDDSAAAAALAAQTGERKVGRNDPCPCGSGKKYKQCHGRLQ

As to `CN1C[C@H]2CCN(C(=O)NC3CCCC3)CC[C@H]2S1(=O)=O`, the Percent Effect is 1.67% in test [1]; -4% in [2]; 10.5% in test [3]; -0.732% in test [4]; -5.7% in test [5]; 29.4% in [6]. Moreover, the Percent Effect in test [7] was 4.62%; in test [8], -1.7%; in test [9], 1.06%; in test [10], -2.56%; in [11] it was -5.65%.
In the case of `CNC(=O)C1Cn2ccnc2C2(CCN(Cc3cccnc3)CC2)O1` (stereo unspecified), the Percent Effect in test [1] is -4.76%; in test [2], 10.8%; in test [3], 2.08%; in test [4] it was 2.7%; in test [5], -0.684%; in test [6], -0.319%. The Percent Effect in [7] was 23.4%; in [8], -1.62%; in test [9] it was 9.73%; in test [10], 25.6%; in [11] it was -0.425%.
`COCCN1C[C@@H]2CN(c3ncccn3)C[C@@H]2C1=O`: the Percent Effect is -4.06% in test [1]; 2.7% in test [2]; 0.915% in test [3]; -6.74% in test [4]; -0.586% in test [5]; -4.17% in [6]. Besides, the Percent Effect in test [7] is 8.2%; in test [8] it was -19.7%; in test [9] it was 76.2%; in test [10], -1.22%; in test [11] it was 474%.
Turning to `Cc1nn(CCn2ccnc2-c2cc3n(n2)CCCNC3)c(C)c1Cl`, the Percent Effect in test [1] is -4.62%; in [2], 21.3%; in test [3] it was -6.15%; in test [4], 20.4%; in [5] it was 5.75%; in [6], 6.25%. For the same molecule, the Percent Effect in test [7] was 16.9%; in test [8] it was 21.8%; in [9], 7.1%; in [10] it was 23.5%; in [11], -7.41%.
For the molecule `Cc1nn(C(C)C)c(C)c1NC(=O)c1ccccc1`, the Percent Effect in test [1] is -2.77%; in [2] it was 2.74%; in test [3], -0.803%; in test [4], 6.74%; in test [5] it was 4.17%; in [6], -2.4%. For the same molecule, the Percent Effect in test [7] was 14.5%; in test [8], -0.0619%; in test [9], 7.29%; in test [10] it was -3.7%; in test [11], -1.66%.
`CC(=O)NCCNC(=O)c1sc(-c2ccc(C)cc2C)nc1C`: the Percent Effect in [1] is -2.37%; in test [2], 10.8%; in test [3] it was -0.818%; in test [4] it was -4.19%; in test [5], -7.89%; in test [6] it was 3.51%. In addition, the Percent Effect is 8.26% in test [7]; 10.8% in test [8]; 4.95% in test [9]; 11% in [10]; 7.83% in test [11].
With `Cc1nn(C)c(C)c1C1CCCN1C(=O)CCc1cscn1` (stereo unspecified), the Percent Effect in test [1] is -2.32%; in test [2] it was -5.26%; in test [3], -4.9%; in test [4], 0.0636%; in [5], 0.467%; in [6], 0.36%. The Percent Effect is 6.18% in test [7]; -8.57% in [8]; 1.48% in [9]; 1.24% in test [10]; 2.83% in [11].
As for `Cn1c(C2CC2)nc2c1CCN(CC(=O)Nc1nncs1)C2`, the Percent Effect in [1] was -2.25%; in test [2], -2.6%; in [3], 0.616%; in [4] it was 7.43%; in [5] it was -2.06%; in test [6] it was -11.4%. Besides, the Percent Effect in [7] was 3.72%; in test [8], -9.48%; in [9], 4.85%; in test [10], 7.32%; in test [11] it was -5.21%.
On to `Cc1cc(C)nc(N2Cc3cnn(Cc4ccc(F)cc4)c3C2)n1`, for which the Percent Effect was -6.24% in test [1]; -2.67% in [2]; 1.55% in test [3]; -0.223% in test [4]; -7.5% in test [5]; -2.6% in [6]. Further, the Percent Effect is 10.6% in test [7]; 33.6% in test [8]; -6.01% in test [9]; -6.17% in test [10]; -5.39% in test [11].
As to `COCCn1ccc(=O)c(OCC(=O)Nc2cccc(C(C)=O)c2)c1C`, the Percent Effect in test [1] is -2.27%; in test [2], 12%; in test [3] it was 3.85%; in test [4] it was 5.25%; in test [5], 0.982%; in [6], -5.11%. Moreover, the Percent Effect in test [7] was 13.5%; in test [8] it was -24.6%; in [9], 8.47%; in test [10] it was 20.5%; in test [11], -3.7%.
In the case of `Cc1noc(NC(=O)c2ccc(Br)s2)n1`, the Percent Effect in test [1] was 1.05%; in test [2] it was -5.26%; in test [3], 14.6%; in [4], -3.75%; in test [5] it was -5.13%; in [6], 3.96%. In addition, the Percent Effect is 9.39% in test [7]; 40.2% in [8]; -3.45% in test [9]; 1.24% in test [10]; 15.6% in test [11].

For the origin of these results see ChEMBL document CHEMBL3988442, “University of Dundee, Small-Polar-MMV Screening Library” (2021).
